Compound activity as filed in PubChem BioAssay.
This is a sample that favours compounds with a hit; in the whole collection about 1.1% have one here.
USP2a inh – blocks human ubiquitin-specific protease USP2a. USP2 core, Ub-CHOP2 coupled fluorogenic reporter, 485/531. Potency, µM (doses to about 38.3 µM), for the others: at the highest dose activity change, negative = inhibition, usual class: inhibitors. actives 0.01% (n = 330,000);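 also: plate controls were DMSO wells for no effect and full inhibition by NEM control for full effect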
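Cell-free coupled assay: 10nM USP2 core preincubated 30min RT with compound in Tris-HCl pH 8.0/CaCl2/CHAPS buffer, then 25nM Ub-CHOP2 and 25nM reporter substrate; fluorescence (Ex 485/Em 531) read after 60min RT, normalized to NEM inhibition, concentration-response curves fitted.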
TSG101-PTAP inh – blocks PTAP/TSG101 interaction to inhibit HIV-1 budding; AID 493005; Potency, µM (highest dose often 115 µM), inactives show at the top dose activity change, negative = inhibition, most hits filed as inhibitors; Fluorescence polarization, FITC-PTAP peptide / Tsg101 binding; Q99816; 340,000 tested, under 10 active; active = well fitted inhibition curve with a large enough effect in the main read-out, with a control signal flat, not every such curve was filed as active; inconclusive = small, poorly fitted or top-dose-only effect, or effect the other way, or a change in a side signal; inactive = no such curve, though single readings can be large or run the other way; also: % of control where 0% means no effect
Target sequence (Q99816 whole entry, looked up): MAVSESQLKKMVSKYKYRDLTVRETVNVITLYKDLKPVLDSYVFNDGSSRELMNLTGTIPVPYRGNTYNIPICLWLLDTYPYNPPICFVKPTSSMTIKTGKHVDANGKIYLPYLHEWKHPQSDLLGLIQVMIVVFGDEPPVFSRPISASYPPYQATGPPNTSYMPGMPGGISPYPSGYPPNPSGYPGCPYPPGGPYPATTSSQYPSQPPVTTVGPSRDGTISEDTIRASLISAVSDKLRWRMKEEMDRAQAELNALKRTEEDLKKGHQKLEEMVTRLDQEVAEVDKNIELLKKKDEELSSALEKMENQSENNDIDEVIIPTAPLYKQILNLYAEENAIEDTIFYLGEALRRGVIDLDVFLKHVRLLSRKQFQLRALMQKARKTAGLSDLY
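Fluorescence anisotropy tracks displacement of a FITC-tagged PTAP peptide (50 nM) from the Tsg101 binding domain (10 uM), following a 20 min room-temperature incubation at pH 7.5.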
Eya2 phos inh – inhibitors of human Eya2 phosphatase activity. recombinant Eya2, OMFP fluorescence dephosphorylation (OMFP is methylfluorescein phosphate). actives 0.006% (n = 330,000). Potency, µM (highest dose often 76.9 µM), for the others: top-dose activity, negative = inhibition, actives largely listed as inhibitors. O00167; also: % is scaled to controls: 0 for no effect and ±100 for the full control effect
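Eya2 protein (added as 0.2 uM solution) was preincubated with compound for 10 min at ambient temperature in 50 mM HEPES pH 7.5, 50 mM NaCl, 5 uM MgCl2, 0.05% BSA, 1 mM DTT. OMFP (added at 50 uM) then reacted 10 min; fluorescence read at 485/525 nm.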
12-LOX inh – ALOX12 (human) lipoxygenase inhibition | actives 1.1% (n = 580,000) | purified 12hLO, xylenol orange hydroperoxide absorbance | P18054 | Potency, µM (doses to about 108 µM), for the others: at the top dose activity change, negative = inhibition, hits mostly inhibitors; also: % is scaled to controls: 0 for no effect and ±100 for the full control effect
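Hydroperoxide product was detected by ferrous iron/xylenol orange as the 573 to 405 nm absorbance ratio. Arachidonic acid at 40 uM (final) was turned over for 30 min at room temperature by 150 nM human 12hLO, pH 7.0 Hepes buffer, after 15 min compound preincubation.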
* hit, by the source's call; ? = inconclusive; . = not tested or not shown; ! = a repeat was not active; [ ] = remark or other dose. Unless noted, calls follow the shape of the dose curve; as a rule, active = well fitted curve in the direction sought with a large enough effect; inconclusive = small, poorly fitted or top-dose-only effect, or another doubt; inactive = no such curve, though single readings can be large; an effect the other way counts as inactive or inconclusive. Potency is read from the fitted curve at half-maximal effect.

SMILES | USP2a inh | TSG101-PTAP inh | Eya2 phos inh | 12-LOX inh
CCn1c(COc2ccc(Cl)cc2)n[nH]c1=S | . | . | . | 16µM*
CC(C)Cc1cnc(-c2ccccc2)[nH]1 | . | . | . | 3%[176 µM]
COC1CN(c2cccc(F)c2)C12CCN(C(=O)CCC1CCCC1)CC2 (stereo unspecified) | . | . | . | 3%
O=C(NCCN1CCC(n2c(=O)[nH]c3ccccc32)CC1)c1ccc(F)cc1F | . | . | . | -30%
COc1cccc(CN2Cc3cc(NS(=O)(=O)c4ccccc4)ccc3OCC2=O)c1OC | . | . | . | 10µM*
CCOc1ccc2nc3cc(NCc4ccc(OC)cc4)ccc3c(N)c2c1 | 20% | ? | 12% | .
Nc1nc2c(s1)C(c1cccc(Cl)c1Cl)CC(=O)N2 (stereo unspecified) | . | . | . | 20µM*
CN(C)C(=O)C1CCC(C)(C(=O)O)C1(C)CI (stereo unspecified) | . | . | . | 40µM*
Cc1ccc(Cn2nc(C)c(C(=O)OCC(=O)c3cc(C)n(C)c3C)c2Cl)cc1 | . | . | . | -4%
CN1c2cc(C(=O)Nc3ccc(Oc4ccccc4)cc3)ccc2C(=O)N2CCCCC21 (stereo unspecified) | . | . | . | -29%
N=C1S/C(=C\c2ccc(-c3ccccc3C(=O)O)o2)C(=O)N1c1ccc2c(c1)OCO2 | -12% | -3% | 7% | 14µM*
Fc1cccc(CCN2C(=S)NC[C@@H]2CC2CCCCC2)c1 | -12% | 0% | -12% | 40µM*
Cc1ccsc1[C@@H]1CCN(Cc2ccc(C#CC(C)(C)O)cc2)C[C@H]1O | . | . | . | 45µM*
Cc1cccc(Nc2nc(-c3ccccc3)nc3ccccc23)c1 | . | . | . | 0%
Cc1ccc(CN=Cc2[nH]c3ccc(Br)c(Cl)c3c2O)cc1 | 1% | 7% | 2% | ?
O=C(NC(=S)Nc1ccc(N2CCN(C(=O)c3ccccc3)CC2)cc1)c1cccs1 | -4% | -2% | -12% | ?
Cc1cc2cc(NS(=O)(=O)c3ccc4ccccc4c3)ccc2[nH]1 | . | . | . | 10µM*
CCc1ccc(NC(=O)c2ccccc2SCC(=O)NCc2ccco2)cc1 | . | . | . | 5.6µM*
COc1ccccc1-c1cnc(NCc2ccccc2)c2c1CCO2 | . | . | . | -25%[176 µM]
Cc1noc(-c2ccccc2[N+](=O)[O-])c1-c1ccccc1[N+](=O)[O-] | . | . | . | -18%
CC(C)Oc1cccc(-c2cccc(COc3ccc4c(cnn4CC[S+](C)(=O)[O-])c3)c2)c1 | . | . | . | -27%
COc1ccc(/C=C2\C(=O)ON=C2c2ccccc2)cc1OC | 0% | 2% | -8% | 7.1µM*
CCC(CC)C(=O)Nc1sccc1C#N | . | . | . | -9%
COc1cc(OC)c(C2CC(=O)N3CN(c4ccccc4)CSC3=C2C#N)cc1OC (stereo unspecified) | 0% | -3% | 5% | 2.8µM*
COc1ccc(C2C(C#N)=C(N)OC3=C2C(=O)CC(c2ccccc2)C3)cc1 (stereo unspecified) | . | . | . | -47%
SMILES | USP2a inh | TSG101-PTAP inh | Eya2 phos inh | 12-LOX inh
O=C(Cn1cc(C(=S)N2CCOCC2)c2ccccc21)N1CCOCC1 | . | 1% | . | ?
CCC(CC)NC(=O)Cc1cccs1 | . | . | . | 1%
Clc1cccc(CNCCN2CCCC2)c1 | . | . | . | 2%
Cc1ccc(CNC(=S)Nc2cc(C(=O)O)ccc2C)cc1 | 1% | -3% | 5% | ?
C=CCNC(=S)N/N=C(\C)c1ccc(OC)cc1 | -1% | 0% | 5% | 40µM*
CC(C)c1ccc2oc(-c3cc(N)ccc3O)nc2c1 | -7% | -7% | -5% | ?
O=C(C=C(Sc1ccccc1)Sc1ccccc1)C(F)(F)F | . | . | . | 35µM*
O=C(O)c1cc2ccccc2c(Cc2c(O)c(C(=O)O)cc3ccccc23)c1O | . | . | . | 13µM*
Nc1nc(N)c2cc(CNc3ccc(Cl)c(Cl)c3)ccc2n1 | . | . | . | 5.6µM*
O=C(CSc1nccn2nc(-c3cccc4ccccc34)cc12)NCCc1ccccc1 | . | . | . | -17%
